Measurements: PubChem BioAssay (NCATS)
Inconclusive results are not listed. Unmarked numbers belong to inactive results. Active and inactive are the calls of the source. The call rests on the fitted dose curve; in most records, active means well fitted inhibition curve with a large enough effect; inconclusive means small, poorly fitted or top-dose-only effect; inactive means flat fitted curve, though single readings scatter. Where a SMILES comes first, the peptide text is derived from it. [ ]: non-standard residue; d: D form. Ala(indol-2-yl) = N[C@@H](Cc1cc2ccccc2[nH]1)C(=O)O; Aib = CC(C)(N)C(=O)O

Test system: HaCat
Assay: Cytotoxic Profiling of Annotated Libraries Using Quantitative High-Throughput Screening (AID 1296008); further: nearly all actives have a fitted effect of over 60% in size
Details: Five cell lines viability, CellTiter-Glo ATP luminescence, 48-72 h; max response: active compounds read low
How it was run: (§1)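 Cells exposed to compounds for 48 or 72 hr at 37 degrees Celsius. Viability read as ATP-coupled luminescence with CellTiter-Glo after 10 min at room temperature.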
On the % scale 0 is the no-effect control and ±100 the full control effect; potency means the concentration at half of the fitted maximal effect.

Compound	Potency	max response
CC1=C[C@H]2O[C@@H]3C[C@H]4OC(=O)/C=C/C=C/C(=O)OCC/C(C)=C/C(=O)OC[C@@]2(CC1)[C@]4(C)[C@]31CO1	112 nM (active)	–
C=C(CO)C(=O)O[C@H]1CC(=C)[C@@H]2C[C@H](O)C(=C)[C@@H]2[C@H]2OC(=O)C(=C)[C@@H]21	–	4.94%
CC1CCCC(=O)CCC/C=C/c2cc(O)cc(O)c2C(=O)O1 (configuration not stated)	–	2.86%
O=C(OC[C@H]1O[C@@H](Oc2ccc(O)cc2CO)[C@H](O)[C@@H](O)[C@@H]1O)c1ccccc1	–	-28.3%
CC[C@@]1(O)C(=O)OCc2c1cc1n(c2=O)Cc2cc3c(OC)cccc3nc2-1	114 nM (active)	–
CC(=O)OC[C@]12C[C@H](O)C(C)=C[C@H]1O[C@@H]1[C@H](O)[C@@H](O)[C@@]2(C)[C@]12CO2	10100 nM (active)	–
CC[C@H]1C[C@@H]2CC[C@@H](O2)[C@@H](C)C(=O)O[C@H](CC)C[C@H]2CC[C@H](O2)[C@H](C)C(=O)O[C@@H](C)C[C@@H]2CC[C@@H](O2)[C@@H](C)C(=O)O[C@H](CC)C[C@H]2CC[C@H](O2)[C@H](C)C(=O)O1	68.5 nM (active)	–
CC(=O)OC[C@]12C[C@H](O)C(C)=C[C@H]1O[C@@H]1[C@H](O)[C@@H](OC(C)=O)[C@@]2(C)[C@]12CO2	90.4 nM (active)	–
CO[C@H]1[C@H](O)[C@H](O[C@H]2CC[C@]3(C=O)C4CC[C@]5(C)[C@H](C6=CC(=O)OC6)CC[C@]5(O)C4CC[C@@H]3C2)O[C@@H](C)[C@@H]1O (some centres not stated)	126 nM (active)	–
C[C@H]1O[C@@H](n2cnc3c(N)ncnc32)C[C@@H]1O	–	3.49%
CO[C@H]1[C@@H](O)[C@@H](C)O[C@@H](O[C@@H]2C=C3C(OC(C)=O)CC4(O)C(CC[C@]5(C)[C@@H](C6=CC(=O)OC6)CC[C@]45O)[C@@]3(C)CC2)[C@@H]1O (some centres not stated)	2430 nM (active)	–
CN(C)c1cc2c(cc1Sc1nc3c(N)nccc3n1CCNCC(C)(C)C)OCO2	461 nM (active)	–

Test system: KB-3-1
Assay: as above
Details: Five cell lines viability, CellTiter-Glo ATP luminescence, 48-72 h; max response: active compounds read low
How it was run: as §1

Compound	max response	Potency	outcome
CCC(C)/C=C(C)/C=C/C1=CC2=C(Cl)C(=O)C(C)(OC(C)=O)C(=O)C2=CO1 (configuration not stated)	-15.5%	–	–
COC1CC(O[C@H]2CC[C@]3(C)C4CC[C@]5(C)[C@@H](C6=CC(=O)OC6)[C@@H](OC(C)=O)C[C@]5(O)C4CC[C@@H]3C2)OC(C)C1O (some centres not stated)	–	563 nM (active)	–
C[C@H]1O[C@@H](O[C@H]2CC[C@]3(C=O)C4CC[C@]5(C)[C@@H](C6=CC(=O)OC6)CC[C@]5(O)[C@@H]4CC[C@]3(O)C2)C[C@@H](O)[C@@H]1O (some centres not stated)	–	89.3 nM (active)	–
CC1=CC2OC3[C@H](O)C[C@@](C)([C@]34CO4)[C@@]2(CO)[C@H](O)C1=O (some centres not stated)	–	4610 nM (active)	–
C=C1[C@@H](C)[C@H]2[C@H](Cc3ccccc3)NC(=O)[C@]23OC(=O)/C=C/C(=O)CCC[C@@H](C)C/C=C/[C@H]3[C@@H]1O	–	5800 nM (active)	–
COC1CC(O[C@H]2CC[C@@]3(C)C(CCC4C3CC[C@]3(C)[C@@H](C5=CC(=O)OC5)CC[C@]43O)C2)OC(C)C1O (some centres not stated)	–	159 nM (active)	–
CC(C)(C)[C@]1(O)C[C@@H]2OC(=O)C[C@@]23C(=O)O[C@@H]2OC(=O)[C@@H](O)[C@]213	-3.84%	–	–
C[C@H]1C/C=C/[C@H]2[C@@H]3O[C@]3(C)[C@@H](C)[C@H]3[C@H](Cc4ccccc4)NC(=O)[C@]32OC(=O)O/C=C/[C@@](C)(O)C1=O	–	563 nM (active)	–
CNC(=O)c1cc(C#N)cc(C)c1NC(=O)c1cc(Br)nn1-c1ncccc1Cl	-25.7%	–	–
OCc1nnc2n1-c1ccc(Cl)cc1C(c1ccccc1Cl)=NC2	8.98%	–	–
CN[C@@H]1C[C@H]2O[C@@](C)([C@@H]1OC)n1c3ccccc3c3c4c(c5c6ccccc6n2c5c31)C(=O)NC4	–	130 nM (active)	–
COC1CC(O[C@H]2CC[C@]3(C=O)C4CC[C@]5(C)[C@@H](C6=CC(=O)OC6)CC[C@]5(O)[C@@H]4CC[C@@H]3C2)OC(C)C1O[C@@H]1O[C@H](CO)[C@@H](O[C@@H]2O[C@H](CO)[C@@H](O)[C@H](O)[C@H]2O)[C@H](O)[C@H]1O (some centres not stated)	–	174 nM (active)	–
CC[C@@H]1C[C@H]2CC[C@H](O2)[C@H](C)C(=O)O[C@@H](C)C[C@@H]2CC[C@@H](O2)[C@@H](C)C(=O)O[C@H](CC)C[C@H]2CC[C@H](O2)[C@H](C)C(=O)O[C@@H](C)C[C@@H]2CC[C@@H](O2)[C@@H](C)C(=O)O1	–	38.5 nM (active)	–
CO[C@@H]1C[C@H](O[C@H]2CC[C@@]3(C)C(CCC4C3CC[C@]3(C)[C@@H](C5=CC(=O)OC5)[C@@H](OC(C)=O)CC43O)C2)O[C@H](C)[C@@H]1O[C@H]1O[C@H](CO[C@@H]2O[C@H](CO)[C@@H](O)[C@H](O)[C@H]2O)[C@@H](O)[C@H](O)[C@H]1O (some centres not stated)	–	979 nM (active)	–
CC(=O)O[C@@H]1[C@@H](O)[C@H]2O[C@@H]3C=C(C)[C@@H](O)C[C@]3(CO)[C@]1(C)[C@]21CO1	–	805 nM (active)	–
CO[C@H]1C[C@H](O[C@H]2CC[C@@]3(C)C(=CCC4C3CC[C@]3(C)[C@@H](C5=CC(=O)OC5)CC[C@]43O)C2)O[C@@H](C)[C@@H]1O[C@@H]1O[C@H](CO[C@@H]2O[C@H](CO)[C@@H](O)[C@H](O)[C@H]2O)[C@@H](O)[C@H](O)[C@H]1O (some centres not stated)	4.69%	–	–
C=C1[C@@H](C)[C@H]2[C@H](Cc3ccccc3)NC(=O)[C@]23[C@H](OC(C)=O)/C=C/[C@](C)(O)C(=O)[C@@H](C)C/C=C/[C@H]3[C@@H]1O	–	2590 nM (active)	–
c1cncc(OC[C@@H]2CCN2)c1	-3.57%	–	–
CC(=O)OC[C@]12C[C@H](OC(=O)CC(C)C)C(C)=C[C@H]1O[C@@H]1[C@H](O)C[C@@]2(C)[C@]12CO2	–	709 nM (active)	–
CNc1ccc2oc(C[C@H]3O[C@@]4(CC[C@H]3C)O[C@H](C(C)C(=O)c3ccc[nH]3)[C@H](C)C[C@H]4C)nc2c1C(=O)O (some centres not stated)	–	2310 nM (active)	–

Compound	max response	Potency	outcome
C[N@@+]1(CC2CC2)CC[C@]23c4c5ccc(O)c4O[C@H]2C(=O)CC[C@@]3(O)[C@H]1C5	–	–	inactive
COc1ccc2c3c([nH]c2c1)C(C=C(C)C)N1C(=O)C2CCCN2C(=O)C1C3 (configuration not stated)	–	–	inactive
CC(=O)OC[C@]12C[C@H](OC(=O)CC(C)C)C(C)=C[C@H]1O[C@@H]1[C@H](O)[C@@H](O)[C@@]2(C)[C@]12CO2	–	39.9 nM (active)	–
CC(C)(NC(=O)[C@@H](N)Cc1ccc(O)cc1)C(=O)N[C@@H](Cc1cc2ccccc2[nH]1)C(=O)N[C@@H](Cc1ccccc1)C(=O)O (H-Y[Aib][Ala(indol-2-yl)]F-OH)	–	–	inactive
C[C@]12CC[C@H](O)C[C@H]1CC[C@@H]1[C@@H]2[C@H](O)C(=O)[C@]2(C)[C@@H](c3ccc(=O)oc3)CC[C@]12O	–	46.1 nM (active)	–
CC[C@H]1C2CC3[C@@H]4N(C)c5ccccc5[C@]45C[C@@H]([C@H]2[C@H]5O)N3[C@@H]1O	0.117%	–	–
O=C(CC1NCCC[C@H]1O)Cn1cnc2cc(Br)c(Cl)cc2c1=O (some centres not stated)	-10.5%	–	–
CC(=O)OC[C@]12C[C@H](OC(=O)CC(C)C)C(C)=C[C@H]1O[C@@H]1[C@H](O)[C@@H](OC(C)=O)[C@@]2(C)[C@@]12CO2	–	35.5 nM (active)	–
CC1=C[C@H]2O[C@@H]3C[C@H]4OC(=O)/C=C/C=C/C(=O)OCC/C(C)=C/C(=O)OC[C@@]2(CC1)[C@]4(C)[C@]31CO1	–	20 nM (active)	–
C=C(CO)C(=O)O[C@H]1CC(=C)[C@@H]2C[C@H](O)C(=C)[C@@H]2[C@H]2OC(=O)C(=C)[C@@H]21	–	–	inactive
CC1CCCC(=O)CCC/C=C/c2cc(O)cc(O)c2C(=O)O1 (configuration not stated)	–	–	inactive
O=C(OC[C@H]1O[C@@H](Oc2ccc(O)cc2CO)[C@H](O)[C@@H](O)[C@@H]1O)c1ccccc1	4.17%	–	–
CC[C@@]1(O)C(=O)OCc2c1cc1n(c2=O)Cc2cc3c(OC)cccc3nc2-1	–	1280 nM (active)	–
CC(=O)OC[C@]12C[C@H](O)C(C)=C[C@H]1O[C@@H]1[C@H](O)[C@@H](O)[C@@]2(C)[C@]12CO2	–	2270 nM (active)	–
CC[C@H]1C[C@@H]2CC[C@@H](O2)[C@@H](C)C(=O)O[C@H](CC)C[C@H]2CC[C@H](O2)[C@H](C)C(=O)O[C@@H](C)C[C@@H]2CC[C@@H](O2)[C@@H](C)C(=O)O[C@H](CC)C[C@H]2CC[C@H](O2)[C@H](C)C(=O)O1	–	15.3 nM (active)	–
CC(=O)OC[C@]12C[C@H](O)C(C)=C[C@H]1O[C@@H]1[C@H](O)[C@@H](OC(C)=O)[C@@]2(C)[C@]12CO2	–	32.1 nM (active)	–
CO[C@H]1[C@H](O)[C@H](O[C@H]2CC[C@]3(C=O)C4CC[C@]5(C)[C@H](C6=CC(=O)OC6)CC[C@]5(O)C4CC[C@@H]3C2)O[C@@H](C)[C@@H]1O (some centres not stated)	–	39.9 nM (active)	–
C[C@H]1O[C@@H](n2cnc3c(N)ncnc32)C[C@@H]1O	–	–	inactive
CO[C@H]1[C@@H](O)[C@@H](C)O[C@@H](O[C@@H]2C=C3C(OC(C)=O)CC4(O)C(CC[C@]5(C)[C@@H](C6=CC(=O)OC6)CC[C@]45O)[C@@]3(C)CC2)[C@@H]1O (some centres not stated)	–	385 nM (active)	–
CN(C)c1cc2c(cc1Sc1nc3c(N)nccc3n1CCNCC(C)(C)C)OCO2	–	731 nM (active)	–
